Bioassay records: PubChem BioAssay, National Center for Advancing Translational Sciences (NCATS)
HP1b chromo inh: HP1-beta chromodomain-methylated histone interaction inhibition | P83916 | AlphaScreen HP1-beta / biotin-H3K9me3 peptide binding | Potency, µM (highest dose often 114 µM), for inactives: at the highest dose activity change, negative = inhibition, actives largely listed as inhibitors | 390,000 tested, 0.56% active | AID 540317; further: nearly all actives have a fitted effect of over 70% in size
Target sequence (P83916 whole entry, looked up): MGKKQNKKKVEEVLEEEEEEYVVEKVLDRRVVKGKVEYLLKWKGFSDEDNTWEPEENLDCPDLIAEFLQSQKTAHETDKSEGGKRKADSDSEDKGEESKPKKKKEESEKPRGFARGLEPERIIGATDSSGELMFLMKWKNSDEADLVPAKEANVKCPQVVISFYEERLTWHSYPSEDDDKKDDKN
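AlphaScreen: HP1-beta (50 nM) preformed 30 min with biotin-H3(1-18)K9me3 peptide (50 nM) in PBS pH 7.4, 0.01% Tween-20. Compound added for 30 min at RT, then streptavidin donor/nickel chelate acceptor beads (10 ug/mL) for 30 min.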
BAZ2B inh: blocks human BAZ2B. Q9UIF8. AlphaScreen BAZ2B-H3K14Ac peptide displacement. Potency, µM (top dose mostly 114 µM), without a hit: at the top dose activity change, negative = inhibition, hits mostly inhibitors. 360,000 tested, 4.4% active. AID 504333; further: on the % scale 0 is the no-effect control and ±100 the full control effect; nearly all actives have a fitted effect of over 60% in size
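Protein-peptide AlphaScreen: BAZ2B 50 nM, b-H3K14Ac 50 nM, 1x PBS pH 7.4 + 0.01% Tween-20. Preincubation 30 min RT; cpd 30 min RT (top 110 uM); beads 20 min RT, light-protected.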
JMJD2A Tudor: JMJD2A Tudor domain (human) inhibition; Potency, µM (top dose mostly 114 µM), for inactives: top-dose activity change, negative = inhibition, usual class: inhibitors; 390,000 tested, 4.4% active; AlphaScreen JMJD2A-Tudor / H3K4me3 peptide binding; O75164; AID 504339; further: on the % scale 0 is the no-effect control and ±100 the full control effect; nearly all actives have a fitted effect of over 50% in size
G9a block: inhibitors of human histone lysine methyltransferase G9a; G9a H3K9 monomethylation, AlphaScreen, 2 h; 350,000 tested, 8.8% active; Q96KQ7; AID 504332; Potency, µM (highest dose often 102 µM), for the others: top-dose activity, negative = inhibition, most hits filed as inhibitors; further: on the % scale 0 is the no-effect control and ±100 the full control effect; nearly all actives have a fitted effect of over 75% in size
Target sequence (Q96KQ7 913-1193 limits assumed): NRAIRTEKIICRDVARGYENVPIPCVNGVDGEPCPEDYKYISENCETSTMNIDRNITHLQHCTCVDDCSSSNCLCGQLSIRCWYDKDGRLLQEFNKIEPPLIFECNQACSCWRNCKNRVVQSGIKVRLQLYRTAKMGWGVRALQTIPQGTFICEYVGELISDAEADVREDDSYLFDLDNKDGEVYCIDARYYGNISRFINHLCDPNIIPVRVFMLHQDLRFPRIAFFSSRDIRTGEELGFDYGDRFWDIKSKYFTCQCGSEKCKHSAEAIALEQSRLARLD
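Using a bead-based AlphaScreen, monomethylated H3K9 product from 2 h room-temperature reactions (G9a 20 nM, peptide 500 nM, SAM 20 uM) was detected with 0.5 ug/mL rabbit anti-H3K9me1 antibody.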
Sfp PPTase inh: inhibitors of Bacillus subtilis Sfp phosphopantetheinyl transferase; Biochemical Sfp PPTase activity, qHTS; 310,000 tested, 3.5% active; AID 1490; Q9F4F7; Potency, µM, for inactives: largest response in the series, negative = inhibition, most hits filed as inhibitors;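 further: the enzyme is Sfp with the accession as filed and its product quenches rhodamine fluorescence; 0% = enzyme reaction without inhibitor and -100% = no enzyme wells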
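Buffer: 50 mM Hepes-Na pH 7.6, 10 mM MgCl2, 0.01% Nonidet P-40, 0.01% BSA. Enzyme 15 nM, pre-exposed to compound 15 min; substrates then added and fluorescence change tracked over 30 min.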
The depositor's hits bear a star; ? = inconclusive; · = no result shown; [ ] = dose if it differs, or a comment. Compounds with a hit are over-represented: about 12% of the library has one in this group of screens. The call rests on the fitted dose curve; in most records, active means well fitted curve in the direction sought with a large enough effect; inconclusive means small, poorly fitted or top-dose-only effect, or another doubt; inactive means no such curve, though single readings can be large; an effect the other way counts as inactive or inconclusive. Potency means the concentration at half of the fitted maximal effect.

SMILES	HP1b chromo inh	BAZ2B inh	JMJD2A Tudor	G9a block	Sfp PPTase inh
FC(F)(F)c1cc(CN2CC[C@@]3(CCCNC3)C2)cc(C(F)(F)F)c1	·	·	·	-0.2%[12.7 µM]	12.1%
O=C(Cc1ccccc1)Nc1ccc(N2CCCCC2)cc1	31.8%	-23.9%	-23.7%	28.2µM*	7.0%
Cc1cc2oc(=O)sc2cc1NS(=O)(=O)c1cccc2cccnc12	20.5%	-13.1%	-35.8%	-10.7%	8.7%
COc1ccc(N(Cc2cccs2)C(=O)c2ccc(OC)c(Cl)c2)cc1	58.3%	-29.1%	4.0%	26.6%[59 µM]	·
O=C(NC1CCCCCC1)C(=S)NC1CCCCC1	32.0%	17.2%	-28.1%	35.5µM*	20µM*
CC(Sc1nnc(-c2ccc(Cl)cc2)n1N)C(=O)NCC1CCCO1 (configuration not stated)	25.7%	12.0%	-17.6%	4.8%	·
CCCn1nnnc1SCC(=O)Nc1sc(C)c(C)c1C#N	-4.5%	2.2%	-13.1%	47.5%[12.7 µM]	50.1µM*
CC(=O)C1=C(c2ccccc2)NC(=O)NC1c1ccc(O)c(O)c1 (configuration not stated)	-16.5%	?	12.6µM*	·	44.7µM*
Cc1cc(N2CCC(C)CC2)nc2cccc(O)c12	-2.6%	-28.8%	?	50.1µM*	15.2%
CCOC(=O)c1c(C)[nH]c(CCC(=O)NCc2ccc(F)cc2)c1C	13.0%[57 µM]	-20.1%	-23.7%	-2.7%[59 µM]	·
COc1ccc2[nH]c(C(=O)O)c(CCNC(C)=O)c2c1	37.5%	-1.8%	-17.5%	6.3%	11.8%
Cc1ccc(S(=O)(=O)c2c(N)n(Cc3ccco3)c3nc4ccccc4nc23)cc1C	23.3%	-25.9%	-15.7%	?	35.5µM*
Cc1cn2c(=O)cc(COc3ccc(C(C)(C)C)cc3)nc2s1	37.2%	-4.8%	-12.9%	8.7%[59 µM]	·
CCOC(=O)N1CCN(C(=O)CCCCn2c(=S)[nH]c3ccsc3c2=O)CC1	20.3%	-32.5%	?	31.6µM*	79.4µM*
C/C=C\C=C\C(=O)N1CC2(CC(c3cccc(NC(=O)COc4ccc(Cl)cc4)c3)=NO2)C[C@H]1C(N)=O (some centres not stated)	-8.1%	-16.4%	?	?	28.2µM*
COC(=O)c1c(C)[nH]c(C(=O)OCc2csc(CC(=O)Nc3ccccc3C)n2)c1C	21.0%	·	-8.2%	·	·
COC(=O)c1ccc(C2/C(=C(/O)c3ccc(Cl)cc3)C(=O)C(=O)N2C2CCS(=O)(=O)C2)cc1 (configuration not stated)	-15.6%	?	89.1µM*	44.7µM*	0.9%
NS(=O)(=O)c1ccc(CCNC(=O)CSc2nc3ccsc3c(=O)n2CC2CCC(C(=O)O)CC2)cc1 (configuration not stated)	30.4%	-6.5%	5.1%	8.9%	7.7%
Nc1c(C(=O)Nc2ccc(F)cc2)sc(=S)n1-c1ccccc1F	-22.1%	-12.3%	-19.0%	7.94µM*	31.6µM*
CO[C@H]1C[C@@H]2CC[C@@H](C)[C@@](O)(O2)C(=O)C(=O)N2CCCC[C@H]2C(=O)O[C@H](C(C)C[C@H]2CC[C@@H](O)[C@H](OC)C2)CC(=O)[C@H](C)/C=C(\C)[C@@H](O)[C@@H](OC)C(=O)[C@H](C)C[C@H](C)/C=C/C=C/C=C/1C (some centres not stated)	·	·	·	17.1%[59 µM]	3.0%
O=C(O)/C=C/c1cn(-c2ccccc2)nc1-c1cc2ccccc2oc1=O	31.1%	0.8%	-3.4%	·	6.3%
COc1ccccc1COC(=O)c1ccc(S(=O)(=O)N2CCOCC2)cc1	60.4%	9.1%	13.9%	20.8%[12.7 µM]	·
COc1cccc(Oc2ccc(OC)cc2C(=O)O)c1	5.6%	-34.0%	25.1µM*	·	1.6%
CCOC(=O)c1c(NC(=O)c2ccc(Cl)s2)sc(C)c1C	80.9%	21.6%	4.1%	3.6%	13.2%
c1ccc2sc(N3CCN(Cc4ccc5c(c4)OCO5)CC3)nc2c1	·	·	·	4.9%[59 µM]	?
SMILES	HP1b chromo inh	BAZ2B inh	JMJD2A Tudor	G9a block	Sfp PPTase inh
CCCCCOc1ccc(C(=O)CCC(=O)N2CCCC2)cc1	-13.8%	20.6%	-15.0%	17.0%	4.5%
NC(=S)N/N=C1\CC(c2ccc3c(c2)OCCO3)Oc2ccc(F)cc21 (configuration not stated)	-4.0%	-19.1%	-16.9%	6.6%	7.5%
COc1ccc(OC)c(S(=O)(=O)ON2C(=O)c3ccccc3C2=O)c1	?	9.0%[0.457 µM]	89.1µM*	1.41µM*	-100.5%
COc1ccc2nc(-c3ccccn3)[nH]c2c1	45.3%	?	-13.4%	35.5µM*	-23.4%
CCc1ccc(OCC2c3cc(OC)c(OC)cc3CCN2C(=S)NCCOC)cc1 (configuration not stated)	3.3%	?	?	15.8µM*	-8.3%
Cc1cc(CNC(=O)c2cccc(OC3CCN(S(=O)(=O)N(C)C)CC3)c2)on1	42.7%	-13.1%	-6.9%	16.3%	-1.4%
O=C(O)c1oc2ccccc2c1-n1cccc1	-3.6%	4.5%	79.4µM*	?	-1.9%
CCOc1ccccc1Oc1c(C)oc2c(CN3CCN(CCO)CC3)c(O)ccc2c1=O	7.8%	-11.1%	-9.3%	2.3%	-4.9%
CN(Cc1cccnc1)Cc1c(C(=O)N2CCc3ccccc3C2)nc2ccc(Cl)cn12	30.5%	-23.2%	-21.4%	50.1µM*	-5.3%
O=C(C1CCCN(Cc2ccc([N+](=O)[O-])cc2)C1)N1CCCCC1 (configuration not stated)	?	56.2µM*	25.1µM*	28.2µM*	-14.7%
Cc1ccc(S(=O)(=O)c2[nH]c(-c3ccccc3)nc2SCCC(=O)O)cc1	73.5%	-15.7%	-0.7%	?	·
Nc1nc(NCCO)nc(N2CCCCCC2)c1[N+](=O)[O-]	25.0%	-1.7%	-6.8%	-8.9%	18.7%
CC(=O)c1ccc(NC(=O)CCc2nc3sc4c(c3c(=O)[nH]2)CCCC4)cc1	24.6%	56.2µM*	-26.2%	?	·
Cc1ccc(NC(=O)CSCC(=O)N(C)CC(=O)Nc2cccc(F)c2)cc1	20.0%	1.7%	-6.2%	44.7µM*	·
COC(=O)C1=C(C)NC(C)=C(C(=O)OC)C1c1cc2ccc(C)cc2[nH]c1=O	62.1%	-7.3%	-16.8%[57.1 µM]	?	?
CCOC(=O)C1=C(COC(=O)COc2ccccc2C(C)C)NC(=O)NC1C (configuration not stated)	14.6%	-2.3%	-12.4%	-23.6%	·
COc1ccc(C2C(=O)N(C3CCC(C)CC3)CC(=O)N2C2CCCCC2)cc1OC (configuration not stated)	13.5%	2.7%	-8.0%	-6.4%[59 µM]	·
COc1cccc(Cn2c(=O)n(CCc3ccccc3)c(=O)c3c2c2cc(OC)ccc2n3C)c1	29.3%	0.0%	2.8%	?	·
CC(=O)N1CCN(c2ccc(N)cc2)CC1	17.6%	?	-14.1%	-13.2%[2.33 µM]	·
CS(=O)(=O)Nc1cccc(-c2cc(Nc3ccccc3)ncn2)c1	·	·	·	-24.1%[0.501 µM]	2.6%
O=C(c1cccc([N+](=O)[O-])c1)N1CCCC(C(=O)N2CCCCC2)C1 (configuration not stated)	25.6%	-12.5%	-15.0%	2.3%	7.9%
Cc1ccc(N(C(C)C(=O)Nc2ccccc2C(=O)N2CCOCC2)S(C)(=O)=O)cc1C (configuration not stated)	12.1%	9.7%	-6.0%	-6.0%[12.7 µM]	6.7%
CCOC(=O)C1(Cc2ccccc2)CCCN(Cc2ccccn2)C1 (configuration not stated)	48.2%	-7.2%	-12.1%	6.8%[0.501 µM]	8.3%
CCO/C(C)=C1\C(=O)Nc2ccccc21	40.4%	7.1%	-7.8%	50.1µM*	6.1%
C=C1CCN(C(CC(C)C)C(=O)NCCCc2ccccc2)S(=O)(=O)c2ccccc21 (configuration not stated)	51.3%	·	-3.4%	·	4.5%
CN(CCCCCC(=O)/C=N/O)Cc1ccccc1	29.6%	-0.5%	5.0%[57.1 µM]	21.9%[59 µM]	17.2%
COc1cc2c(cc1OC)-c1c(OC)c(OC)cc3ccnc(c13)C2=O	42.2%	14.1µM*	-24.6%	-15.0%	-4.2%
CN(CC(=O)Nc1cccc(F)c1)C(=O)c1cccc(-n2cccc2)c1	?	28.2µM*	28.2µM*	?	·
